Screens as filed in PubChem.
12-LOX inh: ALOX12 (human) lipoxygenase inhibition | purified 12hLO, xylenol orange hydroperoxide absorbance | AID 1671190 | Potency, µM (series often up to 108 µM), hits mostly inhibitors | 1.1% of 580,000 active
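Purified human 12hLO at 150 nM in 25 mM Hepes, 0.01% Triton X-100, pH 7.0, preincubated 15 min at room temperature with compound. Reaction started with 40 uM arachidonic acid, 30 min at room temperature. Hydroperoxide measured by Fe-xylenol orange, 573/405 nm absorbance ratio.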
BAZ2B block: inhibitors of human BAZ2B bromodomain; Q9UIF8; AlphaScreen BAZ2B-H3K14Ac peptide displacement; Potency, µM (highest dose often 114 µM), actives largely listed as inhibitors; 4.4% of 360,000 active; further: nearly all actives have a fitted effect of over 60% in size
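AlphaScreen displacement of biotin-H3(5-23)K14Ac peptide (50 nM final) from BAZ2B (50 nM final) in PBS pH 7.4, 0.01% Tween-20; complex preformed 30 min RT, then compounds (top 110 uM) 30 min RT, beads 20 min dark.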
HP1b chromo inh: blocks HP1-beta chromodomain binding to methylated histone tails; Potency, µM (top dose mostly 114 µM), hits mostly inhibitors; 0.56% of 390,000 active; AlphaScreen HP1-beta / biotin-H3K9me3 peptide binding; further: nearly all actives have a fitted effect of over 70% in size
Target sequence (P83916 whole entry, looked up): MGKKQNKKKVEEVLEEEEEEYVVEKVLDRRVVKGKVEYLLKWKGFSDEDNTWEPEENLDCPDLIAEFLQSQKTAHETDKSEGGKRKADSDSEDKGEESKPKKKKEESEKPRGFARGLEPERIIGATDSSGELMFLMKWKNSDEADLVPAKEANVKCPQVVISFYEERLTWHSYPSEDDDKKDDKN
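Compound inhibition of the preformed complex between 50 nM HP1-beta and 50 nM biotinylated H3K9me3 peptide was read by AlphaScreen. Buffer was PBS pH 7.4 with 0.01% Tween-20. Incubations ran 30 min at room temperature, with 10 ug/mL donor/acceptor beads.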
G9a inh: G9a (human) methyltransferase inhibition; G9a H3K9 monomethylation, AlphaScreen, 2 h; 8.8% of 350,000 active; Q96KQ7; AID 504332; Potency, µM (titrated, usually from 102 µM), hits mostly inhibitors; further: nearly all actives have a fitted effect of over 75% in size
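Using a bead-based AlphaScreen, monomethylated H3K9 product from 2 h room-temperature reactions (G9a 20 nM, peptide 500 nM, SAM 20 uM) was detected with 0.5 ug/mL rabbit anti-H3K9me1 antibody.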
JMJD2A Tudor: inhibitors of human JMJD2A Tudor domain. AlphaScreen JMJD2A-Tudor / H3K4me3 peptide binding. O75164. Potency, µM (titrated, usually from 114 µM), hits mostly inhibitors. 4.4% of 390,000 active; further: nearly all actives have a fitted effect of over 50% in size
PLK1 PBD inh: inhibitors of human PLK1 polo-box domain binding; P53350; Plk1 PBD binding of FITC phosphopeptide, fluorescence polarization; Potency, µM, most hits filed as inhibitors; 2.8% of 360,000 active; AID 720504; further: series mostly up to about 57 µM; nearly all actives have a fitted effect of over 65% in size
Target sequence (P53350 whole entry, looked up, the tested form may be a part): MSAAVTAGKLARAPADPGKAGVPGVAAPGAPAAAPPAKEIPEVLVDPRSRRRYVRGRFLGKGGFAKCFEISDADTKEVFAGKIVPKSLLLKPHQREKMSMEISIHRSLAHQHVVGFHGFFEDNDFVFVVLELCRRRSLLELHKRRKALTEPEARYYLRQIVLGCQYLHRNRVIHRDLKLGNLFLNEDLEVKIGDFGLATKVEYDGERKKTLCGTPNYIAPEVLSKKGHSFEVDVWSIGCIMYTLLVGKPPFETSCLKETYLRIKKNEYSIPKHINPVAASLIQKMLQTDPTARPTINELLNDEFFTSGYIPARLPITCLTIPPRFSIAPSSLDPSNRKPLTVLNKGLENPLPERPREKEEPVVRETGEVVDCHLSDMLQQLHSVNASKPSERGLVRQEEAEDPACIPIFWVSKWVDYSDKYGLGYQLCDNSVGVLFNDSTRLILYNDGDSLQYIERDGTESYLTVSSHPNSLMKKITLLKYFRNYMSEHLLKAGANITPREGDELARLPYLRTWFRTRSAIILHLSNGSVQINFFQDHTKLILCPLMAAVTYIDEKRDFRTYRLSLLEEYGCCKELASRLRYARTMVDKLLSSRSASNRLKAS
Each line names hits and unclear results; the compound was inactive in the other large screens. The list is not random: actives were taken first. Their share in the collection is about 9%. The call rests on the fitted dose curve; in most records, active means well fitted curve in the direction sought with a large enough effect; inconclusive means small, poorly fitted or top-dose-only effect, or another doubt; inactive means no such curve, though single readings can be large; an effect the other way counts as inactive or inconclusive.

COC(=O)c1cc(=O)n(-c2ccc(F)cc2)c(=Nc2ccc(F)cc2)s1	BAZ2B block inconclusive, G9a inh 39.8µM, JMJD2A Tudor inconclusive
Cc1cc(OCC(C)C)ccc1/C(O)=C1/C(=O)C(=O)N(Cc2cccnc2)C1c1ccncc1 (stereo unspecified)	G9a inh inconclusive, JMJD2A Tudor inconclusive
Cc1noc(-c2cn(C3CCCN(C(=O)c4ccc(F)c(F)c4)C3)nn2)n1 (stereo unspecified)	none (no result: BAZ2B block, HP1b chromo inh, G9a inh, JMJD2A Tudor, PLK1 PBD inh)
CC1Cc2cc(/C=C3/SC(=S)NC3=O)ccc2O1 (stereo unspecified)	12-LOX inh inconclusive, G9a inh inconclusive, JMJD2A Tudor inconclusive, PLK1 PBD inh inconclusive
CC(C)c1ccc(N2C(=O)/C(=C/N(C)C)SC2=S)cc1	12-LOX inh inconclusive, BAZ2B block 45µM, HP1b chromo inh inconclusive, G9a inh 50µM, JMJD2A Tudor 45µM
Nc1nc2ccc(O)cc2s1	G9a inh inconclusive
CCOC(=O)c1sc(NC(=O)C2CC(=O)N(c3cccc(C)c3C)C2)nc1C (stereo unspecified)	none (no result: BAZ2B block, HP1b chromo inh, G9a inh, JMJD2A Tudor, PLK1 PBD inh)
COc1ccc(C(=O)CSc2nnc(-c3ccccn3)n2Cc2ccco2)cc1	BAZ2B block inconclusive, G9a inh inconclusive, JMJD2A Tudor inconclusive
CCCCn1c(-c2csc(CCC)c2)n[nH]c1=S	12-LOX inh inconclusive, G9a inh 8.91µM, JMJD2A Tudor inconclusive
COc1ccc(NC(=O)Nc2ccccc2SC)cc1	G9a inh 50µM, PLK1 PBD inh inconclusive
CCOC(=O)c1ccc(N2C(=O)CC(SCC(=O)Nc3ccc(S(N)(=O)=O)cc3)C2=O)cc1 (stereo unspecified)	G9a inh 31.6µM, PLK1 PBD inh 29.9µM
COc1ccc(/C=C2\SC(=S)N(CCC(=O)N3CCOCC3)C2=O)cc1	none
CCOc1ccc2nc(NC(=O)CCNC(=O)c3ccc(F)cc3Cl)sc2c1	none (no result: BAZ2B block, HP1b chromo inh, G9a inh, JMJD2A Tudor, PLK1 PBD inh)
Cc1ccc(S(=O)(=O)N2CCN(C(=O)COC(=O)c3ccc(C(C)(C)C)cc3)CC2)c(C)c1	none (no result: G9a inh)
CC(C)NC(=O)NC(=O)CSc1ncccn1	none
COc1cccc(CN2CCC(C(=O)N3CCN(Cc4ccc5c(c4)OCO5)CC3)CC2)c1	12-LOX inh inconclusive, HP1b chromo inh inconclusive, JMJD2A Tudor 0.891µM
Cc1ccc(Cl)cc1NC(=O)CN1C(=O)CCc2ccccc21	none (no result: PLK1 PBD inh)
CCN1CCc2nc3sc(C(=O)c4ccc(F)cc4)c(N)c3cc2C1	12-LOX inh inconclusive, BAZ2B block inconclusive, G9a inh inconclusive, JMJD2A Tudor inconclusive (no result: PLK1 PBD inh)
CC(=O)N1C[C@@H](F)[C@@H](OCc2nc3ccc(C(F)(F)F)cc3[nH]2)C1	none (no result: BAZ2B block, HP1b chromo inh, G9a inh, JMJD2A Tudor, PLK1 PBD inh)
COc1cc(C(=O)NC(=S)N2CCN(C)CC2)cc(OC)c1OC	none (no result: BAZ2B block, G9a inh)
CCCOC(=O)C(=O)NNc1ccccc1	G9a inh 39.8µM
CCCOc1cccc(C(=O)Nc2cccc(NC(=O)c3ccc(Cl)cc3Cl)c2)c1	none (no result: PLK1 PBD inh)
COc1cc(CN2CCN(C(=O)c3cccc4ccccc34)CC2)cc(OC)c1O	12-LOX inh inconclusive, BAZ2B block 50µM, HP1b chromo inh inconclusive, G9a inh 6.3µM, JMJD2A Tudor 22µM
COc1ccc(-c2nn(-c3ccccc3)cc2/C=N/NC(=O)c2ccc(Br)o2)cc1	HP1b chromo inh inconclusive, PLK1 PBD inh inconclusive
Cc1cccc(NC2=C/C(=N/S(=O)(=O)c3cccs3)c3ccccc3C2=O)c1	BAZ2B block 2.51µM, HP1b chromo inh inconclusive, G9a inh inconclusive, JMJD2A Tudor 5.62µM
O=C(O)c1ccccc1C(=O)c1ccc(Sc2ccc(Cl)cc2)c([N+](=O)[O-])c1	BAZ2B block inconclusive, PLK1 PBD inh inconclusive (no result: G9a inh)
O=C(Nc1ccccc1-c1ccccc1)c1cc(Br)ccc1Cl	none (no result: BAZ2B block, HP1b chromo inh, G9a inh, JMJD2A Tudor, PLK1 PBD inh)
CCOC(=O)c1ccc(N2NC(=O)/C(=C/c3ccc(OC(=O)c4ccco4)c(OC)c3)C2=O)cc1	12-LOX inh 22.4µM, BAZ2B block inconclusive, G9a inh 31.6µM (no result: HP1b chromo inh, JMJD2A Tudor, PLK1 PBD inh)
Cc1ccc(Cl)c2c1=NC(=O)C=2c1[nH]c(=S)[nH]c1O	12-LOX inh inconclusive, BAZ2B block inconclusive, HP1b chromo inh inconclusive, G9a inh 7.9µM
CCC(=O)NNC(=O)c1cc(COc2cc(Cl)cc(Cl)c2)on1	none
COc1ccc2nc(N3CCN(C(=O)c4ccco4)CC3)sc2c1	none (no result: PLK1 PBD inh)
COCc1cc(C)n(CC(=O)Nc2ccccc2OC)c(=O)c1C#N	HP1b chromo inh inconclusive, JMJD2A Tudor inconclusive, PLK1 PBD inh 26.7µM
O=C(CNC(=O)c1cccc(S(=O)(=O)N2CCc3ccccc32)c1)Nc1ccc(F)c(F)c1F	none
CC12C(=O)N(c3ccccn3)C(=O)C1C1C=CC2C1 (stereo unspecified)	PLK1 PBD inh 30µM
OC(CNCC(c1ccco1)N1CCCCC1)c1ccccc1 (stereo unspecified)	12-LOX inh inconclusive, BAZ2B block 50µM, G9a inh 2.2µM, JMJD2A Tudor 1.1µM
CCCCN(C)C(=O)c1nc2ccccn2c1CN1CCC[C@H]1C(=O)OC	JMJD2A Tudor 40µM, PLK1 PBD inh inconclusive
COc1ccc(N2CC(C(=O)Nc3nnc(C4CCCCC4)s3)CC2=O)cc1 (stereo unspecified)	JMJD2A Tudor 22µM, PLK1 PBD inh 30µM
S=c1[nH]nc(CCSCc2ccccc2)n1-c1ccccc1	12-LOX inh inconclusive, BAZ2B block inconclusive, G9a inh 3.5µM, JMJD2A Tudor 40µM
Cc1ccc(OCc2n[nH]c(=S)n2C2CCCCC2)cc1	12-LOX inh inconclusive, G9a inh 1.1µM, JMJD2A Tudor 56µM, PLK1 PBD inh inconclusive
Cc1ccccc1NC1=C(Cl)C(=O)N(C2CCCCC2)C1=O	none
CCCCCCn1cc(C(=O)O)c(=O)c2ccccc21	G9a inh 44.7µM, JMJD2A Tudor inconclusive
O=C(CCn1cnc2onc(-c3ccc(F)cc3)c2c1=O)N1CCN(c2ccccc2)CC1	G9a inh inconclusive, JMJD2A Tudor inconclusive (no result: PLK1 PBD inh)
CCn1ccnc1CN1CCc2c([nH]c3ccccc23)C1C1CCCCC1 (stereo unspecified)	BAZ2B block 35.5µM, G9a inh 44.7µM, JMJD2A Tudor 14.1µM, PLK1 PBD inh 26.7µM
CCN(CC)C1CCN(Cc2c(C(=O)N3CCCCCCC3)nc3ccc(Cl)cn23)C1 (stereo unspecified)	12-LOX inh inconclusive
CC1CCCN(S(=O)(=O)Cc2ccc(Cl)cc2)C1 (stereo unspecified)	none
NC(=O)C1CCN(C2CC(=O)N(Cc3ccc(N4CCCC4=O)cc3)C2=O)CC1 (stereo unspecified)	G9a inh 45µM, JMJD2A Tudor inconclusive
CSc1nc2c([nH]1)c(=S)n(C)c(=O)n2C	none (no result: BAZ2B block, G9a inh)
O=C(O)c1cc(N=Cc2c(O)c3ccccc3oc2=O)ccc1O	12-LOX inh inconclusive, G9a inh 50µM, PLK1 PBD inh inconclusive
COc1ccc(-c2nc(S(=O)(=O)c3ccccc3)c(N3CCCC3)o2)cc1	12-LOX inh 4.47µM (no result: BAZ2B block, HP1b chromo inh, G9a inh, JMJD2A Tudor)
Cc1onc(-c2ccccc2Cl)c1C(=O)N1CC(C)CC(C)C1 (stereo unspecified)	none
CCN(CC)C(=O)[C@@H]1[C@H](c2cc(OC)c(OC)c(OC)c2)c2cc3c(cc2[C@H](O)[C@H]1CO)OCO3	none (no result: BAZ2B block, HP1b chromo inh, G9a inh, JMJD2A Tudor, PLK1 PBD inh)
COc1cc(NC(=S)NCCCO)c(OC)cc1Cl	G9a inh 28µM
